{"source": "PubChem BioAssay (Tox21)", "note": "Inconclusive results are not listed. Active and inactive are the calls of the source. Calls come from the whole dose curve; as a rule, active = well fitted cell-killing curve with a large enough effect in the repeat runs; inconclusive = weak or mixed curves; inactive = no such curve, though single readings can be large or run the other way. % is set by controls: 0 for no effect and ±100 for the full control effect."}
{"assay": "qHTS assay to identify small molecule agonists of the peroxisome proliferator-activated receptor delta (PPARd) signaling pathway - cell viability counter screen (AID 743211); note: nearly all actives have a fitted effect of over 55% in size", "details": "PPARd-bla HEK293H viability, CellTiter-Glo luminescence, 17 h; series mostly up to 62.6 µM; activity change, negative = cytotoxicity: at the top concentration", "method_in_brief": "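HEK293H PPARd-bla, 3000 cells/well; 5 h preincubation 37C/5% CO2; cpd in DMSO, 17 h 37C; B/G FRET substrate 2 h RT; CellTiter-Glo 30 min RT, luminescence.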"}
{"smiles": "Cc1cnc[nH]1", "activity change, negative = cytotoxicity": "4.22% (inactive)"}
{"smiles": "OC(Cn1cncn1)(c1ccc(F)cc1)c1ccccc1F", "note": "(stereo not drawn)", "activity change, negative = cytotoxicity": "1.03% (inactive)"}
{"smiles": "CC(=O)CC(c1ccc(Cl)cc1)c1c(O)c2ccccc2oc1=O", "note": "(stereo not drawn)", "activity change, negative = cytotoxicity": "2.75% [at 81.1 µM] (inactive)"}
{"smiles": "ClCC(Cl)Cl", "activity change, negative = cytotoxicity": "-0.251% [at 81.1 µM] (inactive)"}
{"smiles": "Oc1c(Cl)cccc1Cl", "activity change, negative = cytotoxicity": "0.727% (inactive)"}
{"smiles": "CCC1(c2ccccc2)C(=O)NC(=O)NC1=O", "activity change, negative = cytotoxicity": "0.217% [at 81.1 µM] (inactive)"}
{"smiles": "Fc1cc(Br)ccc1CBr", "activity change, negative = cytotoxicity": "1.38% (inactive)"}
{"smiles": "O=NN1CCCCC1", "activity change, negative = cytotoxicity": "1.12% (inactive)"}
{"smiles": "CS(=O)(=O)c1cc(C(F)(F)F)ccc1C(=O)c1cnoc1C1CC1", "activity change, negative = cytotoxicity": "-11.6% (inactive)"}
{"smiles": "O=[N+]([O-])c1cccc2c([N+](=O)[O-])cccc12", "activity change, negative = cytotoxicity": "4.83% [at 81.1 µM] (inactive)"}
{"smiles": "NC(=S)C(N)=S", "activity change, negative = cytotoxicity": "5.84% (inactive)"}
{"smiles": "CCC(=O)C(CCN(C)C)(c1ccccc1)c1ccccc1", "activity change, negative = cytotoxicity": "-17.3% (inactive)"}
{"smiles": "C[C@@H]1CN(C2CCC(C#N)(c3ccc(F)cc3)CC2)CC[C@]1(C(=O)O)c1ccccc1", "note": "(stereo partly drawn)", "activity change, negative = cytotoxicity": "5.14% (inactive)"}
{"smiles": "O=[N+]([O-])c1cccc2cccnc12", "activity change, negative = cytotoxicity": "1.25% [at 81.1 µM] (inactive)"}
{"smiles": "CCOP(=O)(N=C1SCCS1)OCC", "activity change, negative = cytotoxicity": "9.17% (inactive)"}
{"smiles": "CN1CCC(O)(c2ccc(F)cc2)C(C(=O)c2ccc(F)cc2)C1", "note": "(stereo not drawn)", "activity change, negative = cytotoxicity": "3.56% (inactive)"}
{"smiles": "C[N+](=O)[O-]", "activity change, negative = cytotoxicity": "0.406% (inactive)"}
{"smiles": "O=C1OC(c2ccc(O)c(S(=O)(=O)O)c2)(c2ccc(O)c(S(=O)(=O)O)c2)c2c(Br)c(Br)c(Br)c(Br)c21", "activity change, negative = cytotoxicity": "0.215% (inactive)"}
{"smiles": "O=[N+]([O-])c1cc(Cl)c(Cl)c(Cl)c1", "activity change, negative = cytotoxicity": "-0.283% (inactive)"}
{"smiles": "CN(C)CCc1ccc(O)cc1", "activity change, negative = cytotoxicity": "0.34% (inactive)"}
{"smiles": "O=C(Oc1ccc(Br)cc1)N1CCN2CCC1CC2", "activity change, negative = cytotoxicity": "-28.7% (inactive)"}
{"smiles": "CC(C)[N+](=O)[O-]", "activity change, negative = cytotoxicity": "0.103% (inactive)"}
{"smiles": "C=C(C)CN(CC)c1c([N+](=O)[O-])cc(C(F)(F)F)cc1[N+](=O)[O-]", "activity change, negative = cytotoxicity": "8.97% (inactive)"}
{"smiles": "NC(=O)c1cc([N+](=O)[O-])cc([N+](=O)[O-])c1", "activity change, negative = cytotoxicity": "-2.84% (inactive)"}
{"smiles": "N#CC(Cl)(Cl)Cl", "activity change, negative = cytotoxicity": "0.54% (inactive)"}
{"smiles": "CCCCc1c(C)nc(NCC)[nH]c1=O", "activity change, negative = cytotoxicity": "-0.42% (inactive)"}
{"smiles": "CCc1cc2c(s1)-n1c(C)nnc1CN=C2c1ccccc1Cl", "activity change, negative = cytotoxicity": "1.63% (inactive)"}
{"smiles": "CCOP(=S)(OCC)SCSP(=S)(OCC)OCC", "activity change, negative = cytotoxicity": "3.34% (inactive)"}
{"smiles": "C(CCOCC1CO1)COCC1CO1", "note": "(stereo not drawn)", "activity change, negative = cytotoxicity": "0.787% (inactive)"}
{"smiles": "Nc1cc2c3c(c1)C(c1ccccc1)=N[C@@H](NC(=O)c1cccnc1)C(=O)N3CC2", "activity change, negative = cytotoxicity": "-11.4% (inactive)"}
{"smiles": "CCOc1nc(C(Cl)(Cl)Cl)ns1", "activity change, negative = cytotoxicity": "-1.64% (inactive)"}
{"smiles": "Cc1cc(C)c(C(=O)P(=O)(C(=O)c2c(C)cc(C)cc2C)c2ccccc2)c(C)c1", "activity change, negative = cytotoxicity": "-14.2% (inactive)"}
{"smiles": "C[C@H]1CCC[C@H](O)CCCCCc2cc(O)cc(O)c2C(=O)O1", "activity change, negative = cytotoxicity": "-7.87% [at 81.1 µM] (inactive)"}
{"smiles": "CCCSC(=O)N(CCC)CCC", "activity change, negative = cytotoxicity": "0.174% (inactive)"}
{"smiles": "CCCCN(CCCCO)N=O", "activity change, negative = cytotoxicity": "1.5% (inactive)"}
{"smiles": "N#CCNCC#N", "activity change, negative = cytotoxicity": "6.18% (inactive)"}
{"smiles": "Cc1coc2c1CCC(C)C2", "note": "(stereo not drawn)", "activity change, negative = cytotoxicity": "1.05% [at 81.1 µM] (inactive)"}
{"smiles": "CCOC(=O)NC(=S)Nc1ccccc1NC(=S)NC(=O)OCC", "activity change, negative = cytotoxicity": "-9.17% (inactive)"}
